Experimental findings from the OligoGym collection are described below.
Also: reference of the scale not given here.

The first assay addresses MIS12. As to the kind of experiment: pooled miR-30 sensor sort-seq; sequence = guide strand. Particulars: shRNA.
TAGATCCGAAGCATGCACGTTT: the sensor-assay potency score (higher = more potent) turned out to be 0.233.
TCTCCTTACATTTATCTTCAGG returned a sensor-assay potency score (higher = more potent) of -1.19.
In the case of TTTTTTGCTCTTCTAATTCTGC, the sensor-assay potency score (higher = more potent) was -0.78.
Sequence TGAAATGCAATGTAGATCCGAA registered a sensor-assay potency score (higher = more potent) of 0.0164.
On the same count and under the same terms, the result for TTGGTTTGAACAGTCACTGGTA reads 0.981; that for TAATTCTGCAAGAAGGGCCTGC, 0.0971; that for TAATGTTCTGTAGTTTTCTGGA, -0.154.
Still for that read-out and setting: to TTAGTACATAATTCAGTCTTGT belongs -0.329.

Another assay has as its target MKNK2. Described as above. The settings on record: shRNA.
TGATGCAGGTCTGCACTCGGGC came in with a sensor-assay potency score (higher = more potent) of -1.01.
On the same count and under the same terms, to TTCCTCTGCAGGACCATGGGAG belongs -0.448; to TTATGCAGAAAGTCCAAGGCGC, -0.181; to TTTGTTATGCAGAAAGTCCAAG, -0.811.
TTGTCGGGGAACTCGTACTTGC gave a sensor-assay potency score (higher = more potent) of -1.05.
With TTGATGCAGGTCTGCACTCGGG, the sensor-assay potency score (higher = more potent) is -1.43.
In turn, ATCAGCTCTAGGACGTTCCTGT had a sensor-assay potency score (higher = more potent) of -0.0446.
TTGAGTTTGATGCCGCTGCCCA: the sensor-assay potency score (higher = more potent) was -0.98.
As for TCAAACAGCATGTTCTGGCAGG, the sensor-assay potency score (higher = more potent) is -0.787.
TAGGACGTTCCTGTGTCCCTGG had a sensor-assay potency score (higher = more potent) of 0.366.
On to TAGATGCTAGCCTCCTCGCTGA, for which the sensor-assay potency score (higher = more potent) is -0.602.
Take TCCAGCTCGTTGAAGTGCCGGC: the sensor-assay potency score (higher = more potent) is -1.11.

The target in another assay is MLL. Described as above. Particulars: shRNA.
With TATCTCTGGAACTAGATCCCAT, the sensor-assay potency score (higher = more potent) was 0.126.
Consider TTTGCTTAGAACTATTGCCATT, for which the sensor-assay potency score (higher = more potent) is -1.46.
Sequence TTACTCTTCTCAATCTTGCAGA showed a sensor-assay potency score (higher = more potent) of 0.352.
On the same count and under the same terms, the result for TAAGACATGATCAACTACTTTG reads -0.602.
Sequence TATACTTTTAGAATCTTTCTTC displayed a sensor-assay potency score (higher = more potent) of 0.988.
For TTCTGCTTCACAATCCTCCTTA, the sensor-assay potency score (higher = more potent) came out at 0.726.
Same read-out and setting: the result for TCGGTGTAGACTCTAATCGGGC reads -1.36.
TTAAAGTCCACTCTGATCCTGT registered a sensor-assay potency score (higher = more potent) of 0.574.
TTTTCGTCGTTCTAGATCCAAA came in with a sensor-assay potency score (higher = more potent) of -1.11.
The same measure, in the same setting: to TTGTTTAAGACTCTTACTCTTC belongs -0.426; to TTCTGTTGTAGGCAGCTGCTGA, -0.148.

A further assay has as its target MMADHC. The assay is described as above. Particulars: shRNA.
TTCGAGAGCATATATCTGGAGG: the sensor-assay potency score (higher = more potent) was -0.923.
Still for that read-out and setting: to TTGTGTTACAGTCAGAATCATT belongs -1.32.
As for TTTGCCATTAGCTACTTCTGGA, the sensor-assay potency score (higher = more potent) was -0.35.
The sequence TGAGGTGACAATCAAAACCTAT gave a sensor-assay potency score (higher = more potent) of -0.635.
Take TAATTTCTTGTTCAACAGGTGC: the sensor-assay potency score (higher = more potent) was -0.82.
TTTCTTGTTCAACAGGTGCATC came in with a sensor-assay potency score (higher = more potent) of -1.26.
As to TGTATTGCACACTCTACTCTGG, the sensor-assay potency score (higher = more potent) came to 0.407.
On the same count and under the same terms, the result for TTTTCTAAGAGCACTTCTCTTT reads -0.6; that for TTCTTCTGTGAAGCAGTCCCAT, -0.488.
